“And” between values parts separate entries of the source, which are not always exact repeats. Equal values may be shown once. Values without a mark were called inactive. Inconclusive results are not listed. A structure can be active in one record and inactive in another. The source made the active and inactive calls. Unless noted, the call rests on the fitted dose curve; in most records, active means well fitted curve in the direction sought with a large enough effect; inconclusive means small, poorly fitted or top-dose-only effect, or another doubt; inactive means no such curve, though single readings can be large; an effect the other way counts as inactive or inconclusive.

In test [1] the test system is Tov112D. Kind of test: Primary qHTS to identify gynecologic anti-cancer compounds using libraries of approved drugs and bioactive compounds (AID 1345084). Further: on the % scale 0 is the no-effect control and ±100 the full control effect; nearly all actives have a fitted effect of over 55% in size. The note with it: Gynecologic cancer cell panel viability, ATPlite luminescence, 48 h; series mostly up to 57.5 µM. The procedure, abridged: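 Five-point cytotoxicity, 48 h drug exposure at 37 C, 5% CO2, on cells seeded 16 h beforehand. ATP content read by ATPlite luminescence.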
On the technique in general: qHTS replaces the single test concentration by a dilution series.

Test [2] is described as follows: Drug repurposing screens with cells derived from glioblastoma tumor samples (AID 1345199). Further: nearly all actives have a fitted effect of over 40% in size. Further: potency means the concentration at half of the fitted maximal effect. On activity, negative = cell killing: on the % scale 0 is the no-effect control and ±100 the full control effect. The note with it: GBM patient neurospheres viability, ATP luminescence, 48 h. Summed up:
(§1)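 Four patient lines of CD133+ GBM neurospheres were screened at several concentrations; hits were retested in those lines plus three slower-growing GBM lines, using 48-hour treatment and ATP-based viability.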

Test [3] relates to astro. Described as above. The following applies: viability, ATP luminescence, 48 h; series mostly up to 45.9 µM. The procedure, abridged:
as §1

In test [4] the target is Nuclear receptor subfamily 1 group I member 2 (Rattus norvegicus) (UniProt Q9R1A7). Kind of test: qHTS assay for small molecule activators of the rat pregnane X receptor (rPXR) signaling pathway (AID 651751; call rule not given here; further: 0% is about no effect). The note with it: rPXR reporter cells, luciferase (One-Glo), 24 h.
Setting [5] is: at 45.9 µM (top of the series), tumour line B.
[6] abbreviates: at 45.9 µM (top of the series), tumour line D.
The mark [7] stands for this setting: at 46 µM (top of the series), tumour line A.
[8] abbreviates: at 21.2 µM (top of the series), tumour line B.
Setting [9] is: at 21.2 µM (top of the series), tumour line D.
[10] abbreviates: at 21.3 µM (top of the series), tumour line A.

Chain of Nuclear receptor subfamily 1 group I member 2 (Rattus norvegicus) (Q9R1A7 whole entry, looked up): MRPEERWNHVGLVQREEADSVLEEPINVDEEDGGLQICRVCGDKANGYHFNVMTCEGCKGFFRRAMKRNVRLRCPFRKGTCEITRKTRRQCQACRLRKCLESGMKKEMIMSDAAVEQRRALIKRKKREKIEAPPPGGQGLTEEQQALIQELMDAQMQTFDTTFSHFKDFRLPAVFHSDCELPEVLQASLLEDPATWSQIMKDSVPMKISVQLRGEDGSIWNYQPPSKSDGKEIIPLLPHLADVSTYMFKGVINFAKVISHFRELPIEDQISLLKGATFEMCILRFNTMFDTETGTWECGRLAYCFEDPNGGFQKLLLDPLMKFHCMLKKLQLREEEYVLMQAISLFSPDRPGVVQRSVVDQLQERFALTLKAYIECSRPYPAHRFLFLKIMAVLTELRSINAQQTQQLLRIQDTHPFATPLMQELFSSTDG

Turning to `Cn1cc(C2=C(c3cn(C4CCN(Cc5ccccn5)CC4)c4ccccc34)C(=O)NC2=O)c2ccccc21`, the Potency result in test [1] was “inactive”. Besides, in test [2] (setting [5]), the activity, negative = cell killing was 31.3%. The Potency in test [2] (tumour line A) is 2.51 µM (active); in test [2] (tumour line D), 20 µM (active).
As for `Cc1ccc(-c2nc3ccc(C)cn3c2CC(=O)N(C)C)cc1`, the Potency result in test [1] and in test [3] was “inactive” throughout. In addition, the activity, negative = cell killing in test [2] (setting [5]) was -10.9%; in test [2] (setting [6]), 2.33%; in test [2] (setting [7]), -24.8%.
Turning to `O=P1(NCCCl)OCCCN1CCCl` (stereo not drawn), the Potency result in test [1] and in test [3] was “inactive” each time. Besides, the activity, negative = cell killing in test [2] (setting [8]) is -10.6%; in test [2] (setting [9]) it was -4.8%; in test [2] (setting [10]), -27.9%.
Regarding `c1ccc(C2CC2)c(OCC2=NCCN2)c1`, the Potency result in test [1] and in test [3] was “inactive” throughout. Besides, the activity, negative = cell killing in test [2] (setting [5]) was -20.7%; in test [2] (setting [6]), -19.1%. For the same molecule, the Potency in test [2] (tumour line A) was 11.2 µM (active).
In the case of `CN1CCN(C(=O)O[C@H]2c3nccnc3C(=O)N2c2ccc(Cl)cn2)CC1`, the Potency entry in test [1] and in test [3] was “inactive” in each case. Besides, the activity, negative = cell killing was -4.94% in test [2] (setting [5]), -12.7% in test [2] (setting [6]) and -22.2% in test [2] (setting [7]).
`CC1NCCOC1c1ccccc1` (stereo not drawn): the Potency entry in test [1] and in test [3] was “inactive” each time. The activity, negative = cell killing is -0.55% in test [2] (setting [5]), 7.64% in test [2] (setting [6]) and -23.4% in test [2] (setting [7]).
For `NCC1(CC(=O)O)CCCCC1`, the Potency entry in test [1] and in test [3] was “inactive” throughout. Moreover, the results for the activity, negative = cell killing in test [2] (setting [8]), in test [2] (setting [9]) and in test [2] (setting [10]) were -18.9%, -10.4% and -25.7%, respectively.
On to `CC[C@@H](CO)NC(=O)[C@@H]1C=C2c3cccc4[nH]cc(c34)C[C@H]2N(C)C1`, for which the Potency result in test [1] is “inactive”. Moreover, in test [2] (setting [7]), the activity, negative = cell killing was 16.5%.
In the case of `COc1ccccc1N1CCNCC1`, the Potency result in test [1] and in test [3] was “inactive” in each case. In addition, the activity, negative = cell killing in test [2] (setting [5]) was -16.5%; in test [2] (setting [6]) it was -3.17%; in test [2] (setting [7]), -37.1%.
As to `CNC(=O)c1ccc(N2C(=S)N(c3ccc(C#N)c(C(F)(F)F)c3)C(=O)C23CCC3)cc1F`, in test [1], the Potency entry is “inactive”.
The same measure, in the same setting: then `CC(O)(CS(=O)(=O)c1ccc(F)cc1)C(=O)Nc1ccc(C#N)c(C(F)(F)F)c1` (stereo not drawn), with “inactive”.
With `CC[N+](CC)(CC)CC`, the Potency entry in test [1] and in test [3] was “inactive” each time. The results for the activity, negative = cell killing in test [2] (setting [5]), in test [2] (setting [6]) and in test [2] (setting [7]) were -10.8%, -7.23% and -23.7%, respectively.
Consider `NN=C(N)N`, for which the Potency entry in test [1] and in test [3] was “inactive” in each case. Besides, the activity, negative = cell killing in test [2] (setting [5]) was -4.67%; in test [2] (setting [6]) it was 9.02%; in test [2] (setting [7]) it was -2.8%.
As to `COc1ccc(C(CN(C)C)C2(O)CCCCC2)cc1` (stereo not drawn), the Potency result in test [1] and in test [3] was “inactive” throughout. For the same molecule, the activity, negative = cell killing in test [2] (setting [5]) was -10.5%; in test [2] (setting [6]) it was 1.59%; in test [2] (setting [7]), -20%.
`CCOC(=O)C1(c2ccccc2)CCN(CCC(C#N)(c2ccccc2)c2ccccc2)CC1`: the Potency entry in test [1] was “inactive”.
With `O=C(NC(O)C(Cl)(Cl)Cl)NC(O)C(Cl)(Cl)Cl` (stereo not drawn), the Potency entry in test [1] and in test [3] was “inactive” throughout. For the same molecule, the activity, negative = cell killing in test [2] (setting [5]) is -10.4%; in test [2] (setting [6]), 2.45%; in test [2] (setting [7]) it was -14.7%.
Regarding `C#CCN(C)[C@H](C)Cc1ccccc1`, the Potency entry in test [1] and in test [3] was “inactive” throughout. The results for the activity, negative = cell killing in test [2] (setting [5]), in test [2] (setting [6]) and in test [2] (setting [7]) were -10.5%, -14.3% and -47.6%, respectively.
As to `COC[C@@H](NC(C)=O)C(=O)NCc1ccccc1`, the Potency result in test [1] was “inactive”.
In the case of `CC(C)=CCOc1c2occc2cc2ccc(=O)oc12`, the Potency result in test [1] and in test [3] was “inactive” in each case. Further, the activity, negative = cell killing in test [2] (setting [5]) is -6.14%; in test [2] (setting [6]) it was -22.8%. Also, the Potency in test [2] (tumour line A) was 17.8 µM (active).
As for `Cc1ncc(CNC(=O)N(CCCl)N=O)c(N)n1`, the Potency entry in test [1] and in test [3] was “inactive” in each case. Besides, the activity, negative = cell killing in test [2] (setting [5]) was -2.44%; in test [2] (setting [6]) it was -2.73%; in test [2] (setting [7]), -26.1%.
Turning to `NCC(CC(=O)O)c1ccc(Cl)cc1` (stereo not drawn), in test [1], the activity change, negative = cytotoxicity is -1.06% [at 0.462 µM]. The activity, negative = cell killing is -0.559% in test [2] (setting [5]), -15.2% in test [2] (setting [6]) and -26.1% in test [2] (setting [7]). In addition, the Potency entry in test [3] is “inactive”.
For `CC(C)=CC1C(C(=O)OCc2cccc(Oc3ccccc3)c2)C1(C)C` (stereo not drawn), the Potency entry in test [1] and in test [3] was “inactive” in each case. Besides, the activity, negative = cell killing in test [2] (setting [5]) was -17.7%; in test [2] (setting [6]), -26.5%. For the same molecule, the Potency in test [2] (tumour line A) is 12.6 µM (active).
With `CCC(C(N)=O)N1CCCC1=O` (stereo not drawn), the Potency result in test [1] and in test [3] was “inactive” throughout. In addition, the figures for the activity, negative = cell killing in test [2] (setting [5]), in test [2] (setting [6]) and in test [2] (setting [7]) were -7.31%, -6.8% and -24.9%, respectively.
`c1ccc2c(c1)Nc1ccccc1S2`: the Potency result in test [1] and in test [3] was “inactive” in each case. Moreover, the activity, negative = cell killing in test [2] (setting [5]) is -14.1%; in test [2] (setting [6]), -9.6%; in test [2] (at 91.6 µM (top of the series), tumour line B), -11.1%; in test [2] (at 91.6 µM (top of the series), tumour line D), -20.1%. Further, in test [2] (tumour line A), the Potency was 31.6 µM (active). For the same molecule, the max response in test [4] is 0.0251% and 2.69%.
As to `CC(CCc1ccccc1)NC(C)C(O)c1ccc(O)cc1` (stereo not drawn), the Potency entry in test [1] and in test [3] was “inactive” each time. In addition, the figures for the activity, negative = cell killing in test [2] (setting [5]) and in test [2] (setting [6]) were -9.92% and 2.61%, respectively. In test [2] (tumour line A), the Potency is 14.1 µM (active).
`CC[C@@H](CO)NC(=O)[C@@H]1C=C2c3cccc4c3c(cn4C)C[C@H]2N(C)C1`: the Potency result in test [1] is “inactive”. The results for the Potency in test [2] (tumour line A) and in test [2] (tumour line B) were 35.5 µM (active) and 17.8 µM (active), respectively.
For `C[C@]12CC[C@H]3[C@@H](CCC4=CC(=O)CC[C@@H]43)[C@@H]1CC[C@@H]2OC(=O)CCc1ccccc1`, the Potency entry in test [1] is “inactive”.
Regarding `COc1ccc2c(c1OC)CN1CCc3cc4c(cc3C1C2)OCO4` (stereo not drawn), in test [1], the Potency entry was “inactive”.
Regarding `O=C(O)C(=O)c1cn(Cc2ccccc2)c2ccc(-c3ccc(OC(F)(F)F)cc3)cc12`, the Potency entry in test [1] is “inactive”.
As to `N#CC(C#N)=Cc1ccc(O)c(O)c1`, the Potency result in test [1] is “inactive”.
With `CN1C(=S)CN=C(c2ccccc2)c2cc(Cl)ccc21`, in test [1], the Potency result is “inactive”. Besides, the activity, negative = cell killing in test [2] (setting [5]) is -24.8%; in test [2] (setting [6]) it was -20.4%.
For `NP(N)(=O)NC(=O)c1ccc(F)cc1`, the Potency entry in test [1] and in test [3] was “inactive” in each case. Besides, the activity, negative = cell killing was -10% in test [2] (setting [5]), -14.8% in test [2] (setting [6]) and -25.8% in test [2] (setting [7]).

The record behind these values is PubChem BioAssay (NCATS).
